Peg3 promoter – Peg3 promoter activity inhibition; HeLa PEG-Prom luciferase reporter, luminescence, overnight; inhibition, % at 20 µM; hit rate 1.7% among 360,000; AID 588405;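 active means inhibition of at least 50% at 20 µM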
Shn3 inh set2 – Schnurri-3 reporter inhibition in Clone20 osteoblasts. Clone20 osteoblast Shn3 3'UTR firefly luciferase, 24 h. inhibition, % at 12.5 µM. hit rate 0.52% among 360,000. AID 588674;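 active means mean inhibition of at least 75% with every replicate also reaching 75%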
MITF TRPM1 inh – inhibitors of MITF-driven TRPM1 promoter in melanoma cells. SK-MEL-5 TRPM1 promoter luciferase, 24 h. hit rate 0.83% among 330,000. inhibition, % at 12.5 µM;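 active means mean inhibition across replicates of 60% or more, whatever share of single replicates reaches that level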
KKLEB cytotox – counter-screen for CF NF-kB inhibitors: cytotoxicity; KKLEB CF airway cells viability, ATPlite luminescence, overnight; active compounds read low; cells stimulated with P. aeruginosa culture filtrate; activity change (cytotoxicity), % at 5 µM; hit rate 0.36% among 360,000;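 active means corrected activity change at or below -50% at 5 µM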
CF NFkB inh – blocks PAF-induced NF-kB reporter in cystic fibrosis cells | KKLEB NF-kB-GFP reporter, GFP fluorescence overnight | inhibition, % at 5 µM | hit rate 0.86% among 360,000 | AID 588850;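 active means at least 50% inhibition at 5 µM, scaled per plate between neutral and stimulator controls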;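 further: PAF is a Pseudomonas aeruginosa culture filtrate used as stimulus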
HIF-2a inh – blocks HIF-2a reporter activity | 786-0 RCC cells HIF-2a reporter, luciferase luminescence, overnight | inhibition, % at 18.8 µM | hit rate 0.72% among 360,000;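 active means inhibition of the luminescence signal of 40% or more relative to plate controls, in a single-dose primary screen at 18.75 µM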
Of the large screens only hits and unclear results are named; the others gave an inactive call. Hits are enriched below; roughly 2.8% of the tested compounds scored in any of these assays.

Cc1cnc(NC(=O)c2nn(C)cc2[N+](=O)[O-])s1	Peg3 promoter 93.5, MITF TRPM1 inh inconclusive
O=C1NC(NS(=O)(=O)c2ccccc2)(C(F)(F)F)C(=O)N1c1cccc(Cl)c1 (stereo not drawn)	none
NC(Cc1ccc(C(F)(F)F)cc1)c1csc(Nc2ccc(C(=O)NCCCO)cn2)n1 (stereo not drawn)	none (no result: MITF TRPM1 inh)
COc1ccc2nc(C)cc(N/N=C/c3cccc(OC)c3O)c2c1	Peg3 promoter 110.6, MITF TRPM1 inh 81.6
COc1ccc2oc(=Nc3ccccc3)c(-c3nc4ccccc4[nH]3)cc2c1	KKLEB cytotox -67
CCn1nnc2cc(C(=O)Nc3cc(S(C)(=O)=O)ccc3Cl)ccc21	none
COc1ccc(C(=O)c2sc(Nc3ccccc3F)nc2N)cc1	none (no result: MITF TRPM1 inh)
Cc1ccc(C(=O)N/N=C/c2cccc(OC(=O)/C=C/c3ccco3)c2)cn1	none
CC(C)c1ccc(CNc2nc(NCC3CC3)nc3ccsc23)cc1	Peg3 promoter 54 (no result: MITF TRPM1 inh)
Cc1cc(C)cc(NC(=O)/C=C/c2ccc([N+](=O)[O-])s2)c1	none
COc1ccc(/C=C2\Oc3cc(OCC(=O)N4CCC[C@H]4CO)ccc3C2=O)c(OC)c1	none
Cc1ccccc1NC(=O)CSc1nc2ccccc2c(=O)n1C	Shn3 inh set2 87
CCC(=O)NC(c1cccc([N+](=O)[O-])c1)c1c(OC(C)=O)ccc2ccccc12 (stereo not drawn)	none
Cc1cc(F)ccc1S(=O)(=O)N(CC(=O)N1CCOCC1)CC(=O)N1CCOCC1	none
O=C(CSc1nnc(Cc2ccccc2)o1)Nc1ccc(N2CCOCC2)cc1	none
O=C(Nc1ccc(Cl)c(Cl)c1)c1cccc(S(=O)(=O)NCc2cccnc2)c1	none
CN(C)CCCN1c2ccc3ccccc3c2Sc2cccc(Cl)c21	none
C=CCn1c2ccccc2c2nnc(SCCCn3c(=O)[nH]c4ccccc43)nc21	Peg3 promoter 65
O=C(/C=C/c1ccc([N+](=O)[O-])s1)N1CCCCC1	MITF TRPM1 inh 89
O=[N+]([O-])c1ccc(N2CCN(c3ccccn3)CC2)c(Cl)c1	none
COc1ccc(S(=O)(=O)N2CCCC2CNC(=O)C(=O)Nc2ccc(C)cc2)cc1 (stereo not drawn)	none
CC12CCC(=O)C=C1CCC1C2C(O)CC2(C)C1CCC2(O)C(=O)COC(=O)COCC(=O)O (stereo not drawn)	CF NFkB inh 70
CCCCCCCN(c1ccccc1)[C@@H]1C[C@H]2CCCC(=O)N3CC[C@@H](C1)[C@@H]23	Peg3 promoter 87, Shn3 inh set2 inconclusive
CCc1nc2ccccc2c(C(=O)OCC(=O)Nc2cccc(S(=O)(=O)N3CCOCC3)c2)c1C	Peg3 promoter 77
CCSc1nc2ccccc2c(=O)n1CCc1ccc(OC)c(OC)c1	none
C[C@@H]1CCCCCCCCC(=O)OCCN[C@H](C)CCCCCCCCC(=O)OCCN[C@H](C)CCCCCCCCC(=O)OCCN1	MITF TRPM1 inh 64.1
Cc1ccc(CNC(=O)c2oc3ccc(S(=O)(=O)N4CCOCC4)cc3c2C)cc1	none
CSc1nc(N)nc(SCCS(=O)(=O)c2ccc(Cl)cc2)c1C#N	KKLEB cytotox -65
CC1CN(Cc2ccccc2)C(C)CC1O (stereo not drawn)	none
Oc1ccc(N=Nc2n[nH]c(-c3ccc(Cl)cc3)n2)cc1	Peg3 promoter 77.7
COc1ccc(CCN2C(=O)c3cccc4cccc(c34)C2=O)cc1OC	none
NC(Cc1ccc(Cl)cc1)c1csc(Nc2nccc(C(F)(F)F)n2)n1 (stereo not drawn)	Peg3 promoter 82.7 (no result: MITF TRPM1 inh)
c1cc(SC2CCCCC2)cc(-c2nc3cnccn3c2NC2CCCCC2)c1	Peg3 promoter 95.3, KKLEB cytotox -54.6, CF NFkB inh 72.8
Cc1c(N/N=C(\C#N)C(=O)c2ccccc2)c(=O)n(-c2ccccc2)n1C	Shn3 inh set2 89
COc1ccc(NC(=O)c2cccc3c2C(=O)c2ccc(-c4ccc(F)cc4OCc4ccccc4)cc2S3(=O)=O)cc1	KKLEB cytotox -57
CC1(C(=O)N/N=C/c2ccc([N+](=O)[O-])o2)CC1(Br)Br (stereo not drawn)	MITF TRPM1 inh 74
O=C(CSc1ncnc2sccc12)Nc1ccccc1	none
Cn1nc(C(F)(F)F)c(-c2ccc(Br)cc2)c1NC(=O)Nc1ccc(F)cc1F	Peg3 promoter 51 (no result: Shn3 inh set2)
Cc1nc([N+](=O)[O-])c(SCC(N)=O)n1Cc1ccccc1	none
Cc1c(C(=O)N(C)Cc2ccccc2)oc2ccc(S(=O)(=O)N3CCCC3)cc12	none
NC(=O)C1=CC2C3C=CC2(O)C(=O)OC3O1 (stereo not drawn)	Peg3 promoter 101.5, MITF TRPM1 inh 71.2
